This is part of a sample that, as a whole, favours compounds with a hit. Of some 83,000 tested, about 20% had one in any assay.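 Each cell line was grown in a 96-well plate and treated with one concentration of compound for 48 hours. Values below 10 were considered active.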 A number with no mark means an inactive call. Active and inactive are the calls of the source.
Experiments:
Assay in all cases: NCI-60 one-dose screen, 48 h (100 = growth as untreated, 0 = no growth, -100 = all killed)
Details in all cases: 10 µM unless noted
[1] = system: SR leukemia
[2] = system: RPMI-8226 leukemia
[3] = system: OVCAR-8 ovarian
[4] = system: OVCAR-5 ovarian
[5] = system: OVCAR-4 ovarian
[6] = system: SK-OV-3 ovarian
[7] = system: IGROV1 ovarian
[8] = system: OVCAR-3 ovarian
[9] = system: HS 578T breast
[10] = system: T-47D breast
[11] = system: BT-549 breast
[12] = system: MDA-MB-435 melanoma
[13] = system: SW-620 colon
[14] = system: MCF7 breast
[15] = system: HCT-116 colon
[16] = system: HCC-2998 colon
[17] = system: KM12 colon
[18] = system: NCI/ADR-RES ovarian

| Structure (SMILES) | growth [1] | growth [2] | growth [3] | growth [4] | growth [5] | growth [6] | growth [7] | growth [8] | growth [9] | growth [10] | growth [11] | growth [12] | growth [13] | growth [14] | growth [15] | growth [16] | growth [17] | growth [18] |
| --- | --- | --- | --- | --- | --- | --- | --- | --- | --- | --- | --- | --- | --- | --- | --- | --- | --- | --- |
| O=[N+]([O-])c1ccc(SSc2ccc([N+](=O)[O-])cc2Cl)c(Cl)c1 | 84.5% | 80% | 100% | 126% | 83% | 104% | 69.6% | 101% | 90.5% | 70.6% | 97.4% | 113% | 97.6% | 77.3% | 91.1% | 106% | 98% | – |
| ClCc1c(Cl)c(Cl)c(Cl)c(CCl)c1Cl | 4.07% (active) | 18.4% | 49.5% | 118% | -66.2% (active) | 113% | 4.3% (active) | -94.5% (active) | 89.3% | -71.5% (active) | 87.5% | 52.2% | -82.2% (active) | -4.94% (active) | -76.8% (active) | 88.6% | 24.8% | – |
| Nc1nc(N)c2cc(NCc3ccc(Cl)c(Cl)c3)ccc2n1 | -53.9% (active) | -42% (active) | -78.8% (active) | -92.5% (active) | -86.9% (active) | -99.7% (active) | -58.8% (active) | -95.3% (active) | -48.6% (active) | -81.3% (active) | 46.3% | -68.1% (active) | -77.4% (active) | -72.8% (active) | -88.2% (active) | -85.9% (active) | -94.4% (active) | – |
| Nc1ncnc2c1N=C(c1ccc3c(c1)OCO3)CC(c1ccc(Cl)cc1)N2 (stereo unspecified) | 41.3% | 18.4% | 89.8% | 68.5% | 77.7% | 78.9% | 13% | 103% | 70.2% | – | 81.2% | 78.7% | 79.9% | 56.6% | 87.3% | – | 71.7% | 60% |
| COc1ncnc2[nH]cc(CN3CCN(c4ccc(F)cc4)CC3)c12 | 105% | 103% | 100% | 102% | 115% | 104% | 102% | 114% | 97.5% | 104% | 107% | 91.9% | 108% | 103% | 111% | 104% | 109% | – |
| COc1ccc(-c2cc(C(=O)Nc3ccc(Br)cc3)nc3[nH]c(=O)sc23)cc1 | 65.1% | 14.2% | 43.1% | 84.9% | 34.2% | 26.7% | 25.2% | – | 41.6% | -0.894% (active) | 47% | 39.6% | 57.1% | 24.3% | 32.1% | 36.1% | 34.7% | 40.7% |
| Nc1c(C(=O)Nc2cccc(Cl)c2)sc2nc3c(cc12)C(=O)CCC3 | 39.1% | 51.8% | 75.3% | 58.3% | 60.4% | 35.2% | 52.4% | – | 4.53% (active) | 52.9% | 66.4% | -39.1% (active) | 31.3% | 16.7% | 27.4% | 8.27% (active) | 21.6% | 17.7% |
| O=C1/C(=C/c2ccccc2)SC(=Nc2ccccc2)N1Nc1ccccc1 | -20.1% (active) | -37.4% (active) | 24.5% | 22.3% | 8.26% (active) | 10.5% | 22.7% | – | 35.1% | 5.78% (active) | -19.3% (active) | -25.4% (active) | 13.1% | 1.62% (active) | -23.4% (active) | 20.3% | 3.45% (active) | 8.98% (active) |
| CC(C)(C)OC(=O)N1CCCN(CCNc2nccc(-c3c(-c4cccc(O)c4)nc4sccn34)n2)S1(=O)=O | 77.3% | 96.8% | 96.8% | 114% | 108% | – | 79.5% | 119% | 109% | 86.6% | 136% | 54.1% | 131% | 97.8% | 81.7% | 108% | 111% | 99% |
| O=C(/C=C/c1ccccc1Br)c1cccc(OCCCCOc2cccc(C(=O)/C=C/c3ccccc3Br)c2)c1 | 31.8% | -11.7% (active) | 102% | 105% | 101% | 104% | 92.4% | – | 102% | 75.4% | 104% | 97% | 99% | 28.1% | 16.4% | 109% | 101% | 102% |
| CN(C)c1ccc(C2(Cl)c3ccccc3N(C)c3ccccc32)cc1 | 25.4% | 21.1% | 7.94% (active) | 91.7% | 59.5% | – | 46.5% | 35.8% | 71.7% | 33.5% | 71.9% | 46.7% | 21.6% | 50.4% | 5.46% (active) | 77.4% | 36.7% | 94.6% |
| O=C(CCl)Nc1cc(O)c2c(c1)C(=O)c1cccc(O)c1C2=O | -35.5% (active) | -53.8% (active) | -49.5% (active) | -40% (active) | -1.37% (active) | 17.1% | -55.6% (active) | – | 11.4% | -76.4% (active) | -48.4% (active) | 13.5% | -73.8% (active) | -49.6% (active) | -33.9% (active) | -42.3% (active) | -45.8% (active) | 19.1% |
| COc1cc(/C=C/c2cc(/C=C/c3ccc(O)c(OC)c3)n(C(=O)c3ccccc3Br)n2)ccc1O | -4.77% (active) | 14.3% | 27.7% | 84.5% | 49.8% | 16.6% | 25% | – | 3.59% (active) | 49% | 14.5% | -30.5% (active) | 20.9% | 20.2% | 6.9% (active) | 40.9% | 4.98% (active) | 28.1% |
| CC(C)C/C=C/C=C/C(=O)N[C@@H](CC(N)=O)C(=O)N[C@@H]1C(=O)N[C@H](c2ccc(O)cc2)C(=O)N[C@H](CCCN)C(=O)N[C@H]([C@@H](C)O)C(=O)N[C@H](c2ccc(O)cc2)C(=O)N[C@H](c2ccc(O)cc2)C(=O)N[C@H]([C@H](C)O)C(=O)N[C@H](Cc2ccccc2)C(=O)N[C@H](CCCN)C(=O)N[C@H](c2ccc(O[C@H]3O[C@@H](CO)[C@@H](O)[C@@H](O)[C@H]3O[C@@H]3O[C@H](CO)[C@H](O)[C@H](O)[C@@H]3O)cc2)C(=O)N[C@H]([C@H](C)O)C(=O)N[C@H](c2ccc(O)cc2)C(=O)NCC(=O)N[C@H](CC(C)C)C(=O)N[C@H](C)C(=O)N[C@H](c2ccc(O)c(Cl)c2)C(=O)O[C@@H]1C(N)=O | 33.1% | 109% | 63.9% | 36.2% | 117% | – | 96.6% | 117% | 67.3% | 94.9% | -2.76% (active) | 57.2% | 96.3% | 54.9% | 20.4% | 104% | 44.3% | 96.9% |
| COc1cc(CN(CCC(O)N2CCCC2=O)Cc2ccc3c(c2)OCO3)cc(OC)c1OC (stereo unspecified) | 86.3% | 98.7% | 100% | 98.5% | 108% | 102% | 95% | – | 103% | 96% | 101% | 103% | 108% | 96.8% | 92.4% | 113% | 105% | 103% |
| Cc1ccncc1NC=O | 93.8% | 99.9% | 104% | 110% | 108% | 110% | 114% | – | 109% | 102% | 132% | 105% | 99.2% | 95.9% | 108% | 113% | 103% | 107% |

Source: PubChem BioAssay (NCI)
